From PubChem BioAssay
Tb PYK inh: qHTS of Trypanosoma Brucei Inhibitors | TbPYK enzyme, Kinase-Glo Plus ATP luminescence, 45 min | Potency, µM (doses to about 76.8 µM), usual class: inhibitors | 410,000 tested, 0.12% active | AID 624173, 2012; further: nearly all actives have a fitted effect of over 50% in size
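Enzyme and substrate buffer are dispensed first and compound is pin-transferred. ADP at 130 uM final then starts the reaction, which runs 45 min at room temperature. Detection reagent is added for 10 min before luminescence is imaged.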
Shiga toxin inh: A qHTS for Small Molecule Inhibitors of Shiga Toxin | Vero cells, Shiga toxin protein synthesis inhibition reporter | 290,000 tested, 9.2% active | AID 2315, 2010 | inhibition, % at 38.7 µM; in the data active means inhibition mostly above about 28%, no sharp cut-off; inactive means mostly below about 43%
RE007 growth inh: qHTS Assay for Inhibitors of the HIV-1 protein Vpr | S. pombe RE007 Vpr strain, BacTiter-Glo ATP luminescence, 24 h | Potency, µM (series often up to 92.2 µM), usual class: inhibitors | 360,000 tested, 0.21% active; active means well fitted falling curve with a large enough effect; inconclusive means small, poorly fitted or top-dose-only effect; inactive means no such curve, though single readings can be large or run the other way; further: nearly all actives have a fitted effect of over 50% in size
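Fission yeast strain RE007, carrying one chromosomally integrated HIV-1 vpr copy, was seeded at OD 0.01 in PMG+AL medium with 23 nL pinned compound. After 24 h at 30 °C and 99% humidity, viability was read by BacTiter-Glo luminescence.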
LmPK inhibitor: qHTS Assay for Inhibitors of Leishmania Mexicana Pyruvate Kinase (LmPK) | Q27686 | purified LmPK, Kinase-Glo ATP luminescence, 1 h | Potency, µM (top dose mostly 57.5 µM), usual class: inhibitors | 290,000 tested, 0.37% active | AID 1721, 2009
Target sequence (Q27686 whole entry, looked up): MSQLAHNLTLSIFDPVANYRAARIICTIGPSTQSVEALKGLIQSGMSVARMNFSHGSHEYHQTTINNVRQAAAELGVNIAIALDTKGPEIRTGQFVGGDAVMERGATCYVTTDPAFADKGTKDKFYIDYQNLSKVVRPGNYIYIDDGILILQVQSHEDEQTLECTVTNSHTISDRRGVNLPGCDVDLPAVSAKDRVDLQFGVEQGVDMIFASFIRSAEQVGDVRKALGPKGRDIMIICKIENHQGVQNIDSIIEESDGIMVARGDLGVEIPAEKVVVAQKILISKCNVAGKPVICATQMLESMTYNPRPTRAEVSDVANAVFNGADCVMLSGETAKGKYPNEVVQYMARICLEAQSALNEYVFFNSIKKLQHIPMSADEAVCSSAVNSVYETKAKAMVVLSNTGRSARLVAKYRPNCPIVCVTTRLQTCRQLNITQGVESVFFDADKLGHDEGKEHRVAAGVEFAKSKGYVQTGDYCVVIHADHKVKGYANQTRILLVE
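ATP generated from ADP (0.1 mM) and PEP (0.5 mM) by 0.1 nM LmPK over 1 h at room temperature (pH 7.2 imidazole buffer) was detected by coupled luciferase luminescence. Values were normalized to uninhibited and no-enzyme wells.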
CHX counter: Cycloheximide Counterscreen for Small Molecule Inhibitors of Shiga Toxin. max response, %. 300,000 tested, 12% active. cell reporter, cycloheximide protein synthesis inhibition counterscreen. AID 2314, 2010; in the data active means max response mostly above about 13%, no sharp cut-off; inactive means mostly below about 14%; further: read at 38.3 µM for the half of the compounds with a filed dose
FBPA Giardia inh: qHTS Assay for Inhibitors of Fructose-1,6-bisphosphate Aldolase from Giardia Lamblia | A8B2U2 | purified Giardia FBPA | Potency, µM (series often up to 59.6 µM), most hits filed as inhibitors | 290,000 tested, 0.71% active | AID 2451, 2010; further: nearly all actives have a fitted effect of over 55% in size
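40 nM FBPA preincubated 10 min at RT with compound (up to 57.5 uM final), then substrate plus GAPDH/TPI/NAD/arsenate coupling and diaphorase/resazurin added. Fluorescence read after 20 min at RT, 525/598 nm.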
Hits are given with their value; 0 = inactive; ? = inconclusive; - = no result shown; + = active, no number; [ ] = another dose, or the depositor's remark. Shown is part of a subset that was picked to be rich in hits. Unless noted, the call rests on the fitted dose curve; in most records, active means well fitted curve in the direction sought with a large enough effect; inconclusive means small, poorly fitted or top-dose-only effect, or another doubt; inactive means no such curve, though single readings can be large; an effect the other way counts as inactive or inconclusive.

SMILES | Tb PYK inh | Shiga toxin inh | RE007 growth inh | LmPK inhibitor | CHX counter | FBPA Giardia inh
COC(=O)c1ccc(NC(=O)C2CC(=O)N(c3ccc(C)cc3)C2)cc1 (centres undefined) | 0 | 0 | 0 | 0 | 16.7 | 0
CCc1ccc(NC(=O)CN2C(=O)c3ccccc3Sc3ccc(C(=O)N4CCCC4)cc32)cc1 | 0 | - | - | - | - | -
CCOc1ccccc1NC(=O)c1nnn(CC(=O)Nc2ccc(OC)c(OC)c2)c1N | 0 | - | - | - | - | -
CC(/C=C/c1ccc2c(c1)OCO2)=N/NC(=O)c1cccnc1 | 0 | 62 | 0 | 0 | 23 | 0
O=C(Cn1ccc([N+](=O)[O-])n1)N1CCCc2ccccc21 | 0 | 127 | 0 | 0 | 54 | 0
OCCCNC(=S)Nc1ccc(Oc2ccccc2)cc1 | 0 | 0 | 0 | 0 | 0 | 0
Cc1ccnc(NC(=O)Cc2ccc(-c3ccccc3)cc2)c1 | 0 | 80 | 0 | 0 | 72 | 0
COc1ccc(NC(=S)Nc2ccccn2)cc1 | 0 | 135 | 0 | 0 | 46 | 0
Cc1ccc(C(=O)c2oc3ccccc3c2NC(=O)c2cc(=O)c3cc(C)ccc3o2)cc1 | 0 | - | - | - | - | -
COc1ccc(NC(=O)Cc2c(F)cccc2Cl)cc1 | 0 | 62 | 0 | 0 | 31 | 0
CCn1cc(S(=O)(=O)c2ccccc2)c(=O)c2cc(F)c(N3CCN(c4ccccc4)CC3)cc21 | 0 | - | - | - | - | -
O=C(O)c1ccc(N/N=C/c2ccc(C(F)(F)F)cc2)cc1 | 0 | 0 | 35µM | 0 | 0 | 0
O=C(NCc1ccc2c(c1)OCO2)c1ccc2c(c1)OCCO2 | 0 | 18.1 | 0 | 0 | 0 | 0
COC(=O)CC1Oc2ccc(F)cc2-n2cc(-c3ccc(C)cc3)nc21 (centres undefined) | 0 | - | - | - | - | -
O=C(NC1(C(F)(F)F)C(=O)Nc2c1c(=O)[nH]c(=O)n2CCc1ccccc1)c1ccc(Cl)cc1Cl (centres undefined) | 0 | - | - | - | - | -
COC(=O)c1ccc(COC(=O)c2cc3ccccc3oc2=O)cc1 | 0 | 0 | 0 | 0 | 11 | 0
CCN1C[C@@]2(COC)C3[C@@H](OC)[C@H]4[C@@H]1[C@@]3(C1C[C@H]3[C@H](OC(=O)c5ccccc5)C1[C@]4(OC(C)=O)C[C@H]3OC)[C@@H](OC)C[C@H]2O (some centres undefined) | 0 | - | 0 | - | - | -
COc1c(OC(C)=O)ccc(/C=C/c2ccc3cccc(OC)c3n2)c1[N+](=O)[O-] | 0 | 41 | 0 | 0 | 22 | 0
Cc1cc(C(=O)Nc2cccc3ccccc23)c(C)o1 | 0 | 0 | 0 | 0 | 25 | 0
C/C(CC(=O)Nc1ccc(Cl)c(C(F)(F)F)c1)=N\NC(N)=S | 0 | 0 | 0 | 0 | 20 | 0
COc1cccc(Nc2nnc(SCC(=O)N3CCOCC3)s2)c1 | 0 | 0 | 0 | 0 | 16 | 0
Cc1cc(C)cc(NC(=O)c2cc(CN3CCCC3)on2)c1 | 0 | - | - | - | - | -
CCOc1cccc(C(=O)NC(=S)Nc2ccc3c(c2)OCCO3)c1 | 0 | 113.5 | 0 | 0 | 61.4 | 0
COc1cccc(OCCNC(=O)c2cccc(OC)c2)c1 | 0 | 0 | 0 | 0 | 0 | 0
COc1ccccc1Nc1nc(N)nc(-c2oc3ccccc3c2C)n1 | - | 0 | 0[3.69 µM] | 0 | 0 | 0
SMILES | Tb PYK inh | Shiga toxin inh | RE007 growth inh | LmPK inhibitor | CHX counter | FBPA Giardia inh
COc1cccc(Nc2nc(-c3sc(N)nc3C)cs2)c1 | 0 | + | 0 | 0 | 23 | 0
O=C(CCn1nc(-c2ccc(Cl)cc2)ccc1=O)N1CCC2(CC1)OCCO2 | 0 | 0 | 0 | 0 | 0 | 0
CCCNC(=O)COC(=O)c1[nH]c(C)c(C(=O)OCC)c1C | 0 | 0 | 0 | 0 | 0 | 0
C(=N\Nc1nncc2ccccc12)/c1ccccc1 | 0 | 73 | 0 | ? | 50 | 0
O=C(N/N=C\CCc1ccccc1)c1ccco1 | 0 | 50.2 | 0 | 0 | 38.0 | 0
CCCSc1nnc(NC(=O)Nc2ccc(F)cc2)s1 | 0 | 0 | 0 | 0 | 31.8 | 0
CC(C)Cn1c(=O)c2sccc2n2c(CCCC(=O)NCc3ccccc3Cl)nnc12 | 0 | - | - | - | - | -
O=c1c2oc3ccccc3c2n(Cc2ccc(Cl)cc2)c(=O)n1Cc1ccc2c(c1)OCO2 | 0 | - | - | - | - | -
COc1ccc(NC(=O)CSC2=Nc3ccccc3C3=NC(CC(=O)NCCc4ccccc4)C(=O)N23)cc1 (centres undefined) | 0 | - | - | - | - | -
Cc1ccc(-n2c(-c3ccccc3)n[nH]c2=S)c(C)c1 | 11.2µM | 0 | 0 | 0 | 0 | 0
O=C(CSc1nc2ccccc2[nH]1)c1ccc(Cl)s1 | 0 | 86 | 0 | 0 | 39 | 0
COc1ccc2cc(/C(C)=N/NC(=O)C3CC3)ccc2c1 | 0 | 48.5 | 0 | 0 | 26.3 | 0
COCCNC(=O)Cn1c(-c2cccs2)cc2cc(Cl)ccc21 | 0 | - | - | - | - | -
Cc1cccc(C)c1Nc1oc(-c2ccccc2)nc1-c1ccccc1F | - | - | - | - | - | 0
CC(Cc1ccccc1)NC(=O)/C=C/c1ccc([N+](=O)[O-])cc1 (centres undefined) | 0 | 0 | ? | 0 | 0 | 0
COc1ncccc1-c1nnn(-c2ccc(C)cc2)n1 | 0 | 131.4 | 0 | 0 | 48.5 | 0
c1ccc(-c2cc(-c3nc(-c4ccccn4)no3)c3ccccc3n2)cc1 | 0 | - | 0 | - | - | -
COc1ccc(/C=N/N2CCN(c3ccccc3OC)CC2)cc1Br | 0 | - | 0 | 0 | 29.8 | 0
Cc1nc2cnc(Oc3ccccc3)nc2n(Cc2cccs2)c1=O | - | - | - | - | - | 0
Cc1ccccc1Cn1nc(C)c(NC(=O)c2noc3c2CCCC3)c1C | 0 | 0 | 0 | 0 | 0 | 0
CCC(=O)Nc1ccc(NC(=O)c2oc3ccccc3c2C)cc1 | 0 | 0 | 0 | 0 | 10.4 | 0
COc1ccc(-c2cc(=O)c3cc(O)ccc3o2)cc1 | 0 | 62 | 0 | 0 | 53 | 0
CCOC(=O)CC1COCCN1C(=O)c1cc(COc2ccc(F)cc2Cl)on1 (centres undefined) | 0 | 61 | 0 | 0 | 39 | -
COc1ccc(CNC(=O)c2cccn2-c2nnc(N3CCCCC3)s2)c(OC)c1 | 0[15.4 µM] | - | - | - | - | -
Cc1ccc(NC(=S)NC2CCCC2)cc1C | 0 | + | 0 | 0 | 49 | 0
SMILES | Tb PYK inh | Shiga toxin inh | RE007 growth inh | LmPK inhibitor | CHX counter | FBPA Giardia inh
O=C(NC(=S)N1CCCC1)c1ccccc1F | 0 | - | 0 | - | - | -
COc1cnn(-c2ccc(Br)cc2)c(=O)c1SCc1ccccc1 | 0 | 130 | 0 | 0 | 49 | 0
N#Cc1ccc(/C=N/NC(=O)c2cc(-c3cccs3)nc3ccccc23)cc1 | 0 | 0 | 0 | 0 | 22 | 0
Fc1ccccc1Cn1c(-c2ccccc2)nc2ccccc21 | 0 | - | - | - | - | -
CNC(=O)Oc1ccc2c(c1)C(=O)c1ccccc1CO2 | 0 | 0 | 0 | 0 | 16 | 0
CC(=O)Oc1cc(OC(C)=O)c2c(=O)c(-c3ccc4c(c3)OCCCO4)c(C)oc2c1 | 0 | 0 | 0 | 0 | 8.3 | 0
O=S(=O)(NCCc1cn2ccccc2n1)c1cccs1 | 0 | 0 | 0 | 0 | 20 | 0
